An excerpt weighted towards active compounds, which were near 19% of everything screened.
uPA generation: inhibitors of cell surface uPA generation. Potency, µM (series often up to 38.3 µM), inactives show at the top dose activity change, negative = inhibition, hits mostly inhibitors. cell surface uPA generation assay, qHTS. actives 0.31% (n = 330,000); active = well fitted inhibition curve with a large enough effect; inconclusive = small, poorly fitted or top-dose-only effect; inactive = no such curve, though single readings can be large or run the other way; tested in mouse RAW 264.7 cells; note: potency is the fitted concentration of half-maximal effect; nearly all actives have a fitted effect of over 55% in size
IL-1B inflam inh: inflammasome signaling inhibition, IL-1 beta readout; THP-1 LPS/ATP IL-1B secretion, AlphaLISA, 16 h; hits give low values; activity change, % at 57.5 µM; actives 4.7% (n = 360,000); AID 743279; in the data active = activity change below about -50%; inconclusive = mostly about -30% to -49%
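Secreted IL-1B measured by AlphaLISA bead assay after 16 h compound exposure of THP-1 cells; compounds (final up to 57.5 uM) added 1 h before LPS (250 ng/mL) and ATP (1.25 mM) stimulation; lower signal means less secretion.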
HT1080-NT tox: kills 2HG-producing HT-1080-NT fibrosarcoma cells; HT-1080-NT fibrosarcoma viability, CellTiter-Glo ATP luminescence, 48 h; Potency, µM (titrated, usually from 46.1 µM), without a hit: at the top dose activity, negative = less viability, most hits filed as cytotoxic; actives 1.6% (n = 360,000); AID 686970;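 note: NT is the 2HG producing partner of a matched IDH1 knockdown line; potency is the fitted concentration of half-maximal effect; 0% = DMSO-treated cells and -100% = media-only wells without cells; nearly all actives have a fitted effect of over 55% in size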
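Viability of the 2HG-overproducing fibrosarcoma line after 48 hours of compound exposure at 37 degrees C was determined by luminescence with CellTiter-Glo, and concentration-effect curves were then fitted and categorized.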
TDP1 cell noCPT: qHTS for Inhibitors of human tyrosyl-DNA phosphodiesterase 1 (TDP1): qHTS in cells in absence of CPT. DT40 Tdp1-/- hTDP1 cells, no CPT, ATP luminescence, 48 h. Potency, µM (doses to about 46.2 µM), for inactives: at the top dose activity change, negative = growth inhibition, most hits filed as inhibitors. actives 15% (n = 420,000). AID 686978, 2013; note: potency is the fitted concentration of half-maximal effect; nearly all actives have a fitted effect of over 55% in size
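Luminescent ATP content (CellTiter-Glo) served as the growth readout. Knockout chicken DT40 cells expressing human TDP1 were exposed to compounds without camptothecin for a minimum 48 hr at 37 °C.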
HT1080 IDH1KD tx: HT-1080 IDH1 knockdown cell toxicity (counter line); actives 2% (n = 360,000); HT-1080 IDH1 knockdown viability, ATP luminescence, 48 h; Potency, µM (doses to about 46.1 µM), without a hit: at the highest dose activity, negative = toxicity, hits mostly cytotoxic;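 note: potency is the fitted concentration of half-maximal effect; 0% = DMSO wells and -100% = cell-free medium wells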
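In this qHTS, HT-1080 cells depleted of IDH1 are exposed for 48 h at 37 °C to compound titrations. Toxicity is scored from CellTiter-Glo luminescence, with DMSO as full viability and medium alone as none.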
DT40 TDP1 CPT: growth inhibition of DT40 Tdp1-/-;hTDP1 cells with camptothecin (screen for TDP1 inhibitors); chicken DT40 Tdp1-/-;hTDP1 cells + 20 nM CPT, ATP luminescence, 48 h; Potency, µM (top dose mostly 46.2 µM), for the others: at the highest dose activity change, negative = growth inhibition, actives largely listed as inhibitors; actives 12% (n = 420,000); AID 686979; note: potency is the fitted concentration of half-maximal effect; nearly all actives have a fitted effect of over 55% in size
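Cell growth measured by CellTiter-Glo luminescence after a minimum 48 h, 37 C compound exposure with 20 nM CPT in Tdp1-knockout DT40 cells stably expressing hTDP1, seeded 400/well; qHTS titration format.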
Starred values were filed as active, the others as inactive. Unless noted, calls come from the whole dose curve; as a rule, active = well fitted curve in the direction sought with a large enough effect; inconclusive = small, poorly fitted or top-dose-only effect, or another doubt; inactive = no such curve, though single readings can be large; an effect the other way counts as inactive or inconclusive. Unless noted, % is set by controls: 0 for no effect and ±100 for the full control effect.

How did Cc1c(C(=O)NC2CCCc3ccccc32)cccc1[N+](=O)[O-] (stereo not given) do in these assays?
uPA generation: -3.7%; IL-1B inflam inh: 11.4; HT1080-NT tox: -1.2%; TDP1 cell noCPT: 13µM*; HT1080 IDH1KD tx: -5.1%; DT40 TDP1 CPT: inconclusive

What do the screens show for `CCCCCCC1CC(/C(C)=N\NC(N)=O)OC1=O` (stereo not given)?
uPA generation: -0.8%; IL-1B inflam inh: -6.6; HT1080-NT tox: 7.8%; TDP1 cell noCPT: -6.9%; HT1080 IDH1KD tx: 28.4%; DT40 TDP1 CPT: -13.0%

How did CCSc1nc2ccccc2[nH]1 do in these assays?
uPA generation: 1.8%; IL-1B inflam inh: 5.5; HT1080-NT tox: 0.4%; TDP1 cell noCPT: -0.7%; HT1080 IDH1KD tx: 5.4%; DT40 TDP1 CPT: 3.9%

Results for COC(=O)CCC(C)C1CCC2C3CCC4CC(O)CCC4(C)C3CC(O)C12C (stereo not given) ?
uPA generation: 7.2%; IL-1B inflam inh: -11.5; HT1080-NT tox: inconclusive; TDP1 cell noCPT: 20.6µM*; HT1080 IDH1KD tx: inconclusive; DT40 TDP1 CPT: 13µM*

How did C=CCOc1ccc(NC(=O)C(=O)NCCCn2ccnc2)cc1 do in these assays?
IL-1B inflam inh: 10.4; HT1080-NT tox: 21.5%; TDP1 cell noCPT: -8.0%; HT1080 IDH1KD tx: -3.0%; DT40 TDP1 CPT: -14.3%

Results for CCCCC(=O)NC1(C(F)(F)F)C(=O)Nc2c1c(=O)[nH]c(=O)n2-c1ccc(C)c(C)c1 (stereo not given) ?
TDP1 cell noCPT: -5.6%; DT40 TDP1 CPT: -14.1%

Results for CCOP(=O)(OCC)C(C)(C)NC(=O)Nc1ccc(Cl)c(Cl)c1 ?
uPA generation: 0.0%; IL-1B inflam inh: -66.5*; HT1080-NT tox: -10.6%; TDP1 cell noCPT: inconclusive; HT1080 IDH1KD tx: -14.4%; DT40 TDP1 CPT: -17.5%

Results for COCCN(C(=O)c1ccco1)c1nnc(-c2ccc(OC)c(OC)c2)s1 ?
uPA generation: 9.3%; IL-1B inflam inh: -58.6*; HT1080-NT tox: 13.6%; TDP1 cell noCPT: inconclusive; HT1080 IDH1KD tx: 17.0%; DT40 TDP1 CPT: -27.5%

Results for CC1=C(c2ccc(Cl)cc2)S(=O)(=O)N=C1N1CCC(C(=O)NCc2ccccc2F)CC1 ?
TDP1 cell noCPT: -3.0%; DT40 TDP1 CPT: -0.3%

How did NC(=O)N/N=C/c1cn(-c2ccccc2)nc1-c1cccs1 do in these assays?
uPA generation: -6.8%; IL-1B inflam inh: inconclusive; HT1080-NT tox: 23.1µM*; TDP1 cell noCPT: inconclusive; HT1080 IDH1KD tx: 10.3µM*; DT40 TDP1 CPT: 16.4µM*

How did O=C(Cc1ccc([N+](=O)[O-])cc1)N1N=C(c2ccncc2)CC1(O)C(F)(F)F (stereo not given) do in these assays?
uPA generation: 7.0%; IL-1B inflam inh: 8.8; HT1080-NT tox: 5.4%; TDP1 cell noCPT: inconclusive; HT1080 IDH1KD tx: 7.6%; DT40 TDP1 CPT: 20.6µM*

Results for O=C1C(=O)N(CCN2CCCCC2)c2ccccc21 ?
uPA generation: 3.1%; IL-1B inflam inh: 39.8; HT1080-NT tox: 11.1%; TDP1 cell noCPT: -9.1%; HT1080 IDH1KD tx: -6.2%; DT40 TDP1 CPT: -28.0%

How did Cc1cc(N2CCN(C(=O)c3ccco3)CC2)n2nc(C)nc2n1 do in these assays?
uPA generation: -2.3%; IL-1B inflam inh: 0.7; HT1080-NT tox: -0.2%; TDP1 cell noCPT: 5.4%; HT1080 IDH1KD tx: -2.3%; DT40 TDP1 CPT: -2.6%

What do the screens show for `C[C@@H]1CN([C@H](C)CO)C(=O)c2cc(Br)cnc2O[C@H]1CN(C)C(=O)Cc1ccccc1`?
IL-1B inflam inh: -7.8; HT1080-NT tox: -11.3%; TDP1 cell noCPT: -1.6%; HT1080 IDH1KD tx: 3.9%; DT40 TDP1 CPT: 6.6%

What do the screens show for `CCOC(=O)C[n+]1cccc(Br)c1`?
TDP1 cell noCPT: -2.7%; DT40 TDP1 CPT: -7.4%

How did COc1ccc(S(=O)(=O)N2CCOCC2)cc1NC(=O)Cc1ccccc1Cl do in these assays?
uPA generation: -4.3%; IL-1B inflam inh: 19.9; HT1080-NT tox: -1.8%; TDP1 cell noCPT: -12.8%; HT1080 IDH1KD tx: -5.6%; DT40 TDP1 CPT: 10.3%

What do the screens show for `OCc1ccc(O)c2ncccc12`?
uPA generation: -13.2%; IL-1B inflam inh: 80.4; HT1080-NT tox: inconclusive; TDP1 cell noCPT: 5.17µM*; HT1080 IDH1KD tx: inconclusive; DT40 TDP1 CPT: 5.17µM*

How did Cc1ccnc(NC(=O)Nc2cccc(F)c2)n1 do in these assays?
uPA generation: 8.8%; IL-1B inflam inh: -10.4; HT1080-NT tox: 13.1%; TDP1 cell noCPT: 18.6%; HT1080 IDH1KD tx: 8.4%; DT40 TDP1 CPT: inconclusive

Results for O=C(Nc1ccc2oc(-c3cccnc3)nc2c1)c1ccc(-c2ccccc2OC(F)(F)F)o1 ?
TDP1 cell noCPT: 9.2µM*; DT40 TDP1 CPT: 10.3µM*

How did COc1ccccc1N1CCN(C(c2cccs2)C(C)NC(=O)c2cccnc2)CC1 (stereo not given) do in these assays?
uPA generation: -1.4%; IL-1B inflam inh: 22.0; HT1080-NT tox: -5.2%; TDP1 cell noCPT: inconclusive; HT1080 IDH1KD tx: -12.3%; DT40 TDP1 CPT: inconclusive

How did CCc1ccc(Nc2ncc3c(n2)CC(C)CC3=O)cc1 (stereo not given) do in these assays?
uPA generation: 5.2%; IL-1B inflam inh: -4.2; HT1080-NT tox: 25.8%; TDP1 cell noCPT: -7.3%; HT1080 IDH1KD tx: 21.5%; DT40 TDP1 CPT: -1.7%

How did CCCCCCn1nc(C(=O)OCC(=O)NC2CCS(=O)(=O)C2)c2ccccc2c1=O (stereo not given) do in these assays?
uPA generation: -3.7%; IL-1B inflam inh: 8.9; HT1080-NT tox: 16.8%; TDP1 cell noCPT: inconclusive; HT1080 IDH1KD tx: 14.8%; DT40 TDP1 CPT: -13.9%

How did COc1cccc(CN2CCCC(C(=O)c3ccc4c(c3)OCO4)C2)c1OC (stereo not given) do in these assays?
uPA generation: 3.7%; IL-1B inflam inh: inconclusive; HT1080-NT tox: -18.1%; TDP1 cell noCPT: inconclusive; HT1080 IDH1KD tx: -25.9%; DT40 TDP1 CPT: inconclusive

Results for O=C(C1CCN(C2CCN(Cc3ccsc3)CC2)CC1)N1CCOCC1 ?
uPA generation: 4.1%; IL-1B inflam inh: 14.1; HT1080-NT tox: -1.4%; TDP1 cell noCPT: 4.3%; HT1080 IDH1KD tx: 4.1%; DT40 TDP1 CPT: -0.5%

How did C/C(=N\NC(=S)NCc1ccccc1)c1ccc(C)o1 do in these assays?
uPA generation: 4.9%; IL-1B inflam inh: -4.0; HT1080-NT tox: 1.7%; TDP1 cell noCPT: 5.17µM*; HT1080 IDH1KD tx: -5.0%; DT40 TDP1 CPT: inconclusive

What do the screens show for `COc1ccc(Br)cc1/C=N/NC(=O)C(c1ccncc1)N1CCOCC1` (stereo not given)?
uPA generation: -2.1%; IL-1B inflam inh: 21.5; HT1080-NT tox: 6.2%; TDP1 cell noCPT: 23.1µM*; HT1080 IDH1KD tx: -2.7%; DT40 TDP1 CPT: inconclusive

Results for COc1ccc(CCN2C(=S)N(C)C(=O)C2CC(=O)Nc2ccc(OC)cc2)cc1 (stereo not given) ?
uPA generation: 4.0%; IL-1B inflam inh: -4.3; HT1080-NT tox: -17.1%; TDP1 cell noCPT: inconclusive; HT1080 IDH1KD tx: inconclusive; DT40 TDP1 CPT: 11.6µM*

How did COc1ccc(-n2nc([N+](=O)[O-])c(=NCCCN3CCCC3=O)n2O)cc1 do in these assays?
uPA generation: 11.2µM*; IL-1B inflam inh: 6.5; HT1080-NT tox: -4.5%; TDP1 cell noCPT: inconclusive; HT1080 IDH1KD tx: 5.8%; DT40 TDP1 CPT: inconclusive
